# Test system: Plasmodium falciparum
# Experiment: GSK_TCMDC: Inhibition of Plasmodium falciparum Dd2 in whole red blood cells, using parasite LDH activity as an index of growth. Test compounds present at 2uM
# Type: functional
row,Compound,Inhibition [%]
1,Cc1cc(NC(=O)[C@H](CC2CCCCC2)Nc2ccc(C#N)c3ccccc23)ccc1F.O=C(O)C(F)(F)F,99
2,CNC(=O)COc1ccc(Nc2nnc(-c3ccc(C)c(S(=O)(=O)NCC4CCCO4)c3)c3ccccc23)cc1 (centres undefined),68
3,OCCCCCCNc1ccnc2[nH]c3ccc(I)cc3c12,61
4,CC(=O)Nc1ncc(C(=O)Nc2cccc(-c3ccc(-c4nc5cc(F)ccc5[nH]4)cc3)c2)s1,78
5,Cl.N=C(N)Nc1ccc(NC(=O)Nc2ccc(NC(=N)N)cc2)cc1,74
6,Cc1nc(C)c(-c2ccc(C(=O)c3ccc(Cl)cc3)cc2)c(O)c1Br,95
7,COC(=O)c1cccc(CNCc2cccc(-c3ccc(-c4nc5cccc(C)c5[nH]4)s3)c2)c1.O=C(O)C(F)(F)F,65
8,COc1cccc(C(=O)Nc2ccc(-c3nc4ccccc4[nH]3)cc2)c1,19
9,N#Cc1ccnc(-c2ccc(CNC3CCN(CC4Cn5c(=O)ccc6ccc(F)c4c65)CC3)cc2)c1.O=C(O)C(F)(F)F (centres undefined),41
10,CC(=O)Nc1ccc(CN2CCC(NC(=O)c3cc(-c4ccc(N(C)C)cc4)cs3)C2)cc1.O=C(O)C(F)(F)F (centres undefined),1
11,COc1cc(C(=O)NC2CC(C)(C)N(C)C(C)(C)C2)ccc1-c1cc2cc(Cl)c(Cl)cc2[nH]1,36
12,O=C(NCCc1ccccc1)N(Cc1cccc(-c2ccc(CNCCc3ccccc3)cc2)c1)C1CCN(Cc2ccccc2)CC1.O=C(O)C(F)(F)F,91
13,CC(=O)c1ccc(NC(=O)CSc2nc(-c3ccccc3Cl)ns2)cc1,72
14,NC1CCN(Cc2ccc(-c3ccc(-c4nc5ccccc5[nH]4)cc3)cc2)C1.O=C(O)C(F)(F)F (centres undefined),100
15,O=C(NCCN1CCOCC1)c1ccc(CNC(=O)c2ccc(O)c(-c3ccc(Cl)c(Cl)c3)c2)cc1,55
16,CC(=O)N[C@H](C(=O)Nc1cccc(-c2ccc(-c3nc4cccc(C)c4[nH]3)s2)c1)C(C)C,29
17,O=c1cc(NCCC(CNCCc2ccccc2)NCc2cc(Br)cc(Br)c2)[nH]c2ccccc12 (centres undefined),47
18,CCOc1ccc(C2CCN(CCCCNC(=O)c3ccc(NC(=O)c4ccc(Cl)cc4)cc3)CC2)c(Cl)c1,96
19,CN(C)CCCOc1ccc(CN2CC[C@H](NC(=O)c3ccc(Cl)c(Cl)c3)C2)c2ccccc12.O=C(O)C(F)(F)F,97
20,Oc1ccccc1N1CCN(c2ccc(-c3nc4ccccc4[nH]3)cn2)CC1,50

row,Compound,Inhibition [%]
1,Cc1ncccc1-c1cccc2c(NC(=O)Nc3ccc4nccc(N5CCN(C)CC5)c4c3)cccc12.Cl,96
2,CCOc1ccc(CCC(=O)O)cc1OCC,0
3,CCn1c(-c2nonc2N)nc2c(-c3cccc(NC(=O)Nc4ccc(C(F)(F)F)cc4)c3)ncc(OCCCN)c21.O=C(O)C(F)(F)F,63
4,CCCCCCn1c(Sc2ccc(C#N)c([N+](=O)[O-])c2)nnc1-c1ccc(OC)cc1,51
5,Nc1ccnc(N2CCC(CCOc3cc(C(F)(F)F)nc4c(C(F)(F)F)cccc34)CC2)c1,17
6,CCN(Cc1ccc(-c2ccc(C(F)(F)F)cc2)cc1)C(=O)Cn1c(SCc2cccc(F)c2F)cc(=O)c2cc(CN3CCCCC3)ccc21.Cl,50
7,COc1cccc(CC(=O)N2CCC(n3c(C)nc4ccc(C)cc43)CC2)c1,99
8,C=C(C)C1CC=C(CN2CCCC(n3ccc4cc(NC(=O)c5ccco5)ccc43)CC2)CC1 (centres undefined),95
9,CC(C)CNCc1ccc(-c2cccc(CN(C(=O)NCCc3ccccc3)C3CCN(Cc4ccccc4)CC3)c2)cc1.O=C(O)C(F)(F)F,94
10,Cc1nc(-c2ccc(-c3ccc(C(=O)Nc4ccc(-n5ccnc5)c(N5CCN(C)CC5)c4)cc3)c(C)c2)no1,100
11,CCOC(=O)C1=C(C)N=c2sc(=Cc3cc(Cl)ccc3O)c(=O)n2C1c1ccc(OC)cc1 (centres undefined),65
12,COc1ccc(NC(=O)NC2CCN(CCCCCNC(=O)/C=C/c3ccc(Cl)c(Cl)c3)C2)c(OC)c1 (centres undefined),9
13,COc1ccc(Nc2nccc(N3CCC(NC(=O)Nc4cc(C)ccc4C)C3)n2)cc1 (centres undefined),37
14,Cl.O=C(Nc1ccc(Cl)c(Cl)c1)N1CCc2cc3nccc(N4CCN5CCC[C@H]5C4)c3cc21,75
15,CN1CCN=C1c1ccc(NC(=O)Nc2ccc(C3=NCCN3C)cc2)cc1.Cl,69
16,Cc1ccc(C)c(Sc2ccc(NC(=O)CN3CCN(C(=O)c4ccco4)CC3)cc2)c1,93
17,C[C@@H](Oc1cc(-n2cnc3cc(SCCN4CCN(C)CC4)ccc32)sc1C(N)=O)c1ccccc1Cl,65
18,O=C(Cc1cccc(Cl)c1)Nc1ccc(N2CCC(NCc3ccc4ncccc4c3)CC2)cc1,8
19,O=C(Cc1ccc(-n2cnnn2)cc1)N(Cc1cncn1Cc1cccc(C(F)(F)F)c1)CC1CC1,0

# Source: ChEMBL document CHEMBL1157539, “Thousands of chemical starting points for antimalarial lead identification” (Nature, 2010)
